Experimental data published in PubChem BioAssay (NCI).
About 83,000 compounds went through this panel and 20% of them were active in at least one assay; those are over-represented in the sample as a whole.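 Compound tested at a single concentration for 48 hours in 96-well plates; a percent growth value below 10 was scored as active.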 Values without a mark were called inactive. Active and inactive are the calls of the source.

Legend:
Test in all cases: NCI-60 one-dose screen, 48 h (100 = growth as untreated, 0 = no growth, -100 = all killed)
Conditions in all cases: 10 µM unless noted
HCT-15 colon = test system: HCT-15 colon
HT29 colon = test system: HT29 colon
SNB-75 CNS = test system: SNB-75 CNS
SNB-19 CNS = test system: SNB-19 CNS
U251 CNS = test system: U251 CNS
PC-3 prostate = test system: PC-3 prostate
SK-MEL-5 melanoma = test system: SK-MEL-5 melanoma
UACC-62 melanoma = test system: UACC-62 melanoma
LOX IMVI melanoma = test system: LOX IMVI melanoma
SK-MEL-28 melanoma = test system: SK-MEL-28 melanoma
SK-MEL-2 melanoma = test system: SK-MEL-2 melanoma
EKVX NSCLC = test system: EKVX NSCLC
SN12C renal = test system: SN12C renal
UO-31 renal = test system: UO-31 renal
TK-10 renal = test system: TK-10 renal
ACHN renal = test system: ACHN renal
CAKI-1 renal = test system: CAKI-1 renal
CCRF-CEM leukemia = test system: CCRF-CEM leukemia
MOLT-4 leukemia = test system: MOLT-4 leukemia
A498 renal = test system: A498 renal

| SMILES | growth (HCT-15 colon) | growth (HT29 colon) | growth (SNB-75 CNS) | growth (SNB-19 CNS) | growth (U251 CNS) | growth (PC-3 prostate) | growth (SK-MEL-5 melanoma) | growth (UACC-62 melanoma) | growth (LOX IMVI melanoma) | growth (SK-MEL-28 melanoma) | growth (SK-MEL-2 melanoma) | growth (EKVX NSCLC) [%] | growth (SN12C renal) | growth (UO-31 renal) | growth (TK-10 renal) | growth (ACHN renal) | growth (CAKI-1 renal) | growth (CCRF-CEM leukemia) | growth (MOLT-4 leukemia) | growth (A498 renal) [%] |
| --- | --- | --- | --- | --- | --- | --- | --- | --- | --- | --- | --- | --- | --- | --- | --- | --- | --- | --- | --- | --- |
| CCCCCCCCOC(=O)c1ccc(O)c(OC)c1 | 105% | 97.7% | 78.8% | 93.2% | 85.8% | 78% | 97.1% | 92% | 59.3% | 105% | 97.7% | 105 | 85.8% | 50.8% | 98.6% | 103% | 91.9% | 1.05% (active) | 12.9% | – |
| CC[C@H](CC[C@@H](C)[C@H]1CC[C@H]2[C@@H]3CC=C4C[C@@H](OCCc5nn[nH]n5)CC[C@]4(C)[C@H]3CC[C@]12C)C(C)C | 102% | 94.8% | 107% | 110% | 105% | 112% | 111% | 118% | 99.9% | 110% | 111% | 102 | 108% | 99.5% | 101% | 105% | 105% | 103% | 100% | – |
| COc1ccc(-c2c[nH]c(C(=O)O)c2-c2cc(OC)c3c(c2OC)OCO3)cc1 | 103% | 110% | 91.6% | 101% | 104% | 103% | 102% | 95.4% | 95.4% | 104% | 109% | 105 | 99.9% | 90.3% | 116% | 100% | 86.4% | – | 102% | 95 |
| CCCCCCc1nc2nc(Cl)c(Cl)nc2[nH]1 | 57.2% | 77.3% | 53.2% | 65.6% | 49% | 47.9% | 16.2% | 38.4% | 53.7% | 65.1% | 63.4% | 52.6 | 60.8% | 52.6% | 76.9% | 67.4% | 39.1% | 47.8% | 49% | – |
| C#CCNC(=O)[C@H](Cc1ccccc1)NC(=O)[C@]12CC[C@@H](C(=C)C)[C@@H]1[C@H]1CC[C@@H]3[C@@]4(C)Cc5c([nH]c6ccccc56)C(C)(C)[C@@H]4CC[C@@]3(C)[C@]1(C)CC2 | 101% | 88.8% | 92.9% | 90.9% | 91.8% | 77.8% | 102% | 93.2% | 97.4% | 102% | 95.5% | 94 | 93.6% | 90.3% | 90.4% | 94.8% | 86.8% | 91.6% | 93.7% | – |
| C=C(C)[C@@H]1CC[C@]2(CO)CC[C@]3(C)[C@H](CC[C@@H]4[C@@]5(C)CCCNC(C)(C)[C@@H]5CC[C@]43C)[C@@H]12 | 3.28% (active) | 2.58% (active) | 77.1% | 49.6% | 7.49% (active) | 25.6% | -82.5% (active) | 43.2% | -57.7% (active) | -65.4% (active) | 78.8% | 63.3 | 45.9% | 53.8% | 80.8% | 50.2% | 38.4% | 12.4% | 4.4% (active) | – |
| Cc1ccc(-c2c(Br)c(OC(=O)CO[C@@H]3C[C@H](C)CC[C@H]3C(C)C)c(-c3ccc(C)cc3C)c(Br)c2OC(=O)CO[C@H]2C[C@@H](C)CC[C@@H]2C(C)C)c(C)c1 | 99.6% | 103% | 85.6% | 101% | 99.1% | 92.8% | 55.3% | 102% | 94.4% | 108% | 90.2% | 101 | 98.9% | 87% | 92.8% | 104% | 97% | 90% | 97.6% | – |
| CC1=CC2(C)/C=C(C)/C=C\CC(O)/C=C3/C=CC(=C4C(=O)OC2(CC1C)C4=O)OC3 (centres undefined) | -56.9% (active) | -6.52% (active) | 53.3% | 56.4% | -50.2% (active) | -8.09% (active) | 56.7% | 6.46% (active) | -89.1% (active) | -87.6% (active) | -89.2% (active) | 34.8 | -40.8% (active) | -53% (active) | -86.8% (active) | -94.7% (active) | -89.5% (active) | -39.4% (active) | -35.1% (active) | – |
| CC(=O)c1cc2c(N)c(C(=O)Nc3cncc4ccccc34)sc2nc1C | 95.4% | 107% | 91.5% | 98.5% | 106% | 93.8% | 98.5% | 76.1% | 98.9% | 102% | 91.2% | 100 | 95.3% | 80.1% | 119% | 97.1% | 83.8% | 104% | 90.3% | – |
| COc1ccc(C(=O)c2cc(C)c(OC)c(C)c2)c(OC)c1N(C(=O)C(Cl)Cl)C(=O)C(Cl)Cl | 7.03% (active) | 1.22% (active) | 56.4% | 26.4% | 19.2% | 18.1% | 0.812% (active) | 38.8% | 20.3% | 49.8% | 27.2% | 56.9 | 35.5% | 37.8% | 43.8% | 22.2% | 43.2% | 10.7% | 22.6% | – |
| Cc1cc2cc3cc(C)c(N)cc3[n+](C)c2cc1N | 31.8% | -16.8% (active) | 38.3% | 11.6% | 6% (active) | 8.84% (active) | 18.4% | 33% | -4.56% (active) | 21.7% | -21.9% (active) | 14.3 | 8.73% (active) | 14% | 16.2% | 28.5% | 52.7% | 18.8% | 5.32% (active) | – |
| O=C(O)/C=C\C(=O)N1C/C(=C\c2ccccc2Cl)C(=O)/C(=C/c2ccccc2Cl)C1 | -48.8% (active) | -78.1% (active) | -10.3% (active) | -52.7% (active) | -75.2% (active) | 16.7% | -54.1% (active) | -60.3% (active) | -69.3% (active) | -39.6% (active) | 37% | 40.1 | -30.7% (active) | -64.9% (active) | 0.472% (active) | 20.3% | 0.997% (active) | 3.66% (active) | 4.86% (active) | – |
| CC(=O)N1c2ccccc2NC2=C(C(=O)N(Cc3ccccc3)C2(C)C)C1c1ccco1 (centres undefined) | 15.7% | 9.99% (active) | 16.8% | 23.6% | 24.6% | 29.7% | 7.88% (active) | 21.2% | 25.6% | 57.3% | 16.9% | 35.4 | 35.9% | 52.5% | 54.9% | 33.5% | 43% | 24.1% | 28.6% | – |
| CCOC(=O)C1=C(C)NC(C)=C(C(=O)OCC)C1c1cc(Br)c(O)c(OC)c1 | 30.9% | 71.4% | 8.16% (active) | 45.2% | 33.1% | 32.6% | 19.5% | 48.8% | 36.7% | 47.5% | -7.22% (active) | 42.5 | 48.5% | 40.3% | 34.1% | 61.3% | 30.1% | 19.9% | 44.8% | – |
| Clc1cc(Cl)cc(N2N=C(c3cccc(Nc4ccncc4)c3)CC2c2ccc3c(c2)OCO3)c1 (centres undefined) | -66.7% (active) | 0.164% (active) | 67.5% | 81.9% | -43.6% (active) | 28.7% | 58.9% | 97.6% | -84.3% (active) | -82.4% (active) | 81.7% | 78.8 | 64.6% | 39.5% | 65.7% | -27.5% (active) | 16.4% | -1.31% (active) | -0.295% (active) | – |
| COc1cc2nc(-c3ccc(C(F)(F)F)cc3)cc(OCCCN3CCCCC3)c2cc1OC | 9.99% (active) | 15.8% | -10.6% (active) | 62.5% | 49.6% | 43.2% | 15.5% | -34.7% (active) | -28.5% (active) | 51.4% | 61.4% | 69.4 | 45.7% | 30.5% | 105% | 38.2% | 0.476% (active) | 42.4% | 35.8% | – |
